A short description of assay [1]: Validation of Assay for Modulators of Lamin A Splicing (AID 1459; active = well fitted curve in the direction sought with a large enough effect in the signal ratio; the % refers to the signal ratio;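 also: cells exposed to compound for two days before reading; 0% is about no effect; ratio rise marks activators and ratio drop marks inhibitors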). The essentials: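 Splicing correction read as GFP (500-530 nm) over DsRed2 (575-640 nm) object intensity after 48 h compound exposure of reporter HeLa S3 clones (600 cells/well, 2% FBS medium); ancitabine and cycloheximide titrations, 0.5% DMSO as vehicle.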
A short description of assay [2]: qHTS Assay for Lipid Storage Modulators (AID 1519; calls by dose curve; as to activity change, negative = inhibition: % is scaled to controls: 0 for no effect and ±100 for the full control effect). The following applies: Drosophila S3 cells, BODIPY lipid droplet/cell ratio, laser cytometry, cells loaded with oleic acid; for activity change, negative = inhibition: at 57.5 µM (top of the series). The procedure, abridged: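 Cells seeded at 5,000 per well were treated with compounds over a concentration series and loaded with oleic acid (400 uM, as added). Lipid droplet fluorescence (488 nm excitation, 500-530 nm channel) was read by laser-scanning cytometry and normalized to 20 uM Triacsin C.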

Assay [3] has as its target DNA repair nuclease/redox regulator APEX1 (Homo sapiens) (UniProt P27695). Put plainly: qHTS Validation Assay for Inhibitors of the Human Apurinic/apyrimidinic Endonuclease 1 (APE1) (AID 1705; also: potency is read from the fitted curve at half-maximal effect;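 as to activity change, negative = inhibition: TAMRA fluorescence gain over two minutes as APE1 cuts a quenched THF abasic duplex; % is scaled to controls: 0 for no effect and ±100 for the full control effect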). The procedure, abridged:
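Activity read as rising fluorescence (598 nm emission, 525 nm excitation) from incision of a TAMRA/BHQ-2 duplex carrying a THF abasic site (50 nM). Compound and enzyme sat 15 min at RT before substrate start; signal change between first and third 60-s reads.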
(In general: In qHTS, concentration-response curves come from the screen itself.)

A short description of assay [4]: Counterscreen for APE1 Inhibitors: Fluorescent Dye Displacement Validation Assay (AID 1707). Also: potency is read from the fitted curve at half-maximal effect.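 As to activity change, negative = inhibition: plate controls were ThO with dsDNA and no compound for no effect and ThO without dsDNA for full effect.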 The procedure, abridged: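 Endpoint fluorescence read at 480 nm excitation / 540 nm emission; DNA-binding compounds lower signal by displacing 250 nM Thiazole Orange from 50 nM dsDNA containing a tetrahydrofuran abasic site, Tris-HCl pH7.5 buffer with NaCl and MgCl2.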
The target of assay [5] is Endonuclease 4 (Escherichia coli (strain K12)) (UniProt P0A6C1). The assay can be described thus: Counterscreen for APE1 Inhibitors: qHTS Validation Assay for Inhibitors of Endonuclease IV (AID 1708). Also: potency is read from the fitted curve at half-maximal effect. As to activity change, negative = inhibition: % is scaled to controls: 0 for no effect and ±100 for the full control effect. The procedure, abridged: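 Incision of a double-stranded 50 nM TAMRA/BHQ-2 abasic substrate was followed kinetically (525/598 nm, reads every 60 s) after 15 min enzyme–compound preincubation with 2 nM EndoIV in pH 7.5 Tris buffer with MgCl2, DTT and Tween-20; concentration-response format.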

The nature of assay [6]: qHTS for differential inhibitors of proliferation of Plasmodium falciparum line 3D7 (AID 1876).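 Also: parasite growth measured after three days of culture; 0% = vehicle wells and -100% = reference inhibitor wells.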
The target in assay [7] is Alpha-galactosidase A (Homo sapiens) (UniProt P06280). The assay can be described thus: Counterscreen for Glucocerebrosidase Inhibitors: qHTS Assay for Human alpha-Galactosidase at pH 4.5 (AID 992). Also: 0% is about no effect. The procedure, abridged:
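Fluorogenic 4-MU alpha-D-galactoside (80 uM) hydrolysis, 2 nM enzyme, pH 4.5 citrate buffer + 0.005% Tween-20; 20 min RT; NaOH/glycine pH 10 stop; Ex365/Em440. Compounds titrated 0.7 nM–77 uM; Hill-equation AC50.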
Background: A counterscreen serves to expose hits that act by an unwanted route or on another target.

In assay [8] the target is alpha-glucosidase (Oryza sativa, rice) (UniProt Q653V4). Put plainly: Counterscreen for Glucocerebrosidase Inhibitors: qHTS Assay for Rice alpha-Glucosidase at pH 5.0 (AID 997).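 Also: 0% = full activity with enzyme and -100% = basal without enzyme.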 The procedure, abridged:
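Endpoint fluorogenic assay at pH 5.0: compounds (0.7 nM to 77 uM) titrated against 4 nM rice enzyme and 400 uM 4-MU-alpha-glucoside for 20 min at room temperature; NaOH/glycine stop, read ex 365/em 440 nm, Hill-fitted AC50.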

Assay [9] in a line: qHTS for differential inhibitors of proliferation of Plasmodium falciparum line 7G8 (AID 1815).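 Also: parasite growth measured after three days of incubation.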 Also: potency is read from the fitted curve at half-maximal effect.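 As to activity change, negative = inhibition: plate controls were vehicle wells for no effect and reference inhibitor wells for full effect.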
Assay [10] in a line: qHTS for differential inhibitors of proliferation of Plasmodium falciparum line GB4 (AID 1816).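 Also: parasite growth measured after 72 h incubation.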 Also: potency is read from the fitted curve at half-maximal effect.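 As to activity change, negative = inhibition: 0% = vehicle DMSO and -100% = reference inhibitor.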 The note with it: Potency: Plasmodium falciparum GB4 proliferation inhibition.
Where [11] appears, read: measured here: cell count channel max response.
Where [12] appears, read: measured here: lipid channel max response.

The structures appear in SMILES notation. “And” between values parts separate entries of the source, which are not always exact repeats. Identical values can stand only once. Results filed as inconclusive are left out. The source made the active and inactive calls. Unless noted, calls follow the shape of the dose curve; as a rule, active = well fitted curve in the direction sought with a large enough effect; inconclusive = small, poorly fitted or top-dose-only effect, or another doubt; inactive = no such curve, though single readings can be large; an effect the other way counts as inactive or inconclusive.

DNA repair nuclease/redox regulator APEX1 (Homo sapiens), sequence (P27695 whole entry, looked up): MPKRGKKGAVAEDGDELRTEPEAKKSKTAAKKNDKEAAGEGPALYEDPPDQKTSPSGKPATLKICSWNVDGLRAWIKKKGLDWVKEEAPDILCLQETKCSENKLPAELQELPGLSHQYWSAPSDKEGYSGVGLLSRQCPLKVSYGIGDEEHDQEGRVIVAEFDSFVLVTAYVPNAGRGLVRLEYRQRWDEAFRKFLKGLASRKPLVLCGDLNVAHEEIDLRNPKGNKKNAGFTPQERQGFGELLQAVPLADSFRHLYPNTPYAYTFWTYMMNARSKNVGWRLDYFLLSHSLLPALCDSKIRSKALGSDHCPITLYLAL
Alpha-galactosidase A (Homo sapiens), sequence (P06280 whole entry, looked up): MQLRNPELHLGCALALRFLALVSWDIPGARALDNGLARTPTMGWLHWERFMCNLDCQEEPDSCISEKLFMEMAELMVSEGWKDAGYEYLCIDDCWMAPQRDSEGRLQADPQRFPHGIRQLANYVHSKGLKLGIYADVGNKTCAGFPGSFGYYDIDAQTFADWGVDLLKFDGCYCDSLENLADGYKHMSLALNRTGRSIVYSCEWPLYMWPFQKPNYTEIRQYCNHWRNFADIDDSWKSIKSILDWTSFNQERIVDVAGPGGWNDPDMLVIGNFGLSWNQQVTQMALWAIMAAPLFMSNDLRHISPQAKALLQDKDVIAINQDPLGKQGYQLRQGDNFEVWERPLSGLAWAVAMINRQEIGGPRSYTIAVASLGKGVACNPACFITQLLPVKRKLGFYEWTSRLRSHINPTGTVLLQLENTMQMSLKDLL

As for `CN(C)CCC(c1ccc(Br)cc1)c1ccccn1` (stereo unspecified), the outcome in assay [1] was inactive. Besides, the activity change, negative = inhibition in assay [2] is 0.401% (inactive). Further, the figures for the max response in assay [2] (setting [11]) and in [2] (setting [12]) were 15.4% and 17.8%, respectively. Moreover, the Potency result in [3], in assay [4], in [5] and in [6] was “inactive” each time.
With `COCc1nc2c([nH]1)c(=O)n(C)c(=O)n2CC(C)C`, the call in assay [7], in assay [8] and in assay [1] was inactive. Also, in assay [2], the activity change, negative = inhibition is 1.67% (inactive). Also, the max response in assay [2] (setting [11]) is -19.5%; in [2] (setting [12]) it was -18.2%. In addition, the Potency entry in assay [4], in assay [5], in [9], in assay [10] and in assay [6] was “inactive” each time.
Turning to `O=C(O)C1=CC(=C(c2ccc(O)c(C(=O)O)c2)c2ccc(O)c(C(=O)O)c2)C=CC1=O`, the compound was classed as inactive in assay [7], in assay [8] and in assay [1]. Further, the activity change, negative = inhibition in assay [2] is 3.23% (inactive) and 0.986% (inactive). The max response in assay [2] (setting [11]) was 16.1% and 56.8%; in assay [2] (setting [12]), 22% and 58.3%. Besides, the Potency result in [4] is “inactive”. In assay [5], the Potency is 0.708 µM (active).
In the case of `Oc1ccc(Cn2cc[nH]c2=S)cc1`, the compound was called inactive in assay [7], in assay [8] and in [1]. Also, the activity change, negative = inhibition in [2] was -3.19% (inactive). The max response is -28.3% in assay [2] (setting [11]) and -29.9% in assay [2] (setting [12]). Besides, the Potency entry in [4], in assay [5], in [9], in assay [10] and in assay [6] was “inactive” throughout.
As to `NC/C=C\C(=O)O`, the call in assay [7], in [8] and in assay [1] was inactive. The activity change, negative = inhibition in assay [2] was 4.68% (inactive) and 0.384% (inactive). The max response in assay [2] (setting [11]) is -7.52% and 26.3%; in assay [2] (setting [12]), -6.79% and 26.6%. In addition, the Potency entry in assay [4], in assay [5], in [9], in assay [10] and in [6] was “inactive” each time.
With `O=C(O)c1cc2cc(F)ccc2[nH]1`, the result in assay [7], in assay [8] and in assay [1] was inactive. For the same compound, in [2], the activity change, negative = inhibition was 8.59% (inactive) and -0.743% (inactive). The max response is 14.4% and 31% in [2] (setting [11]); 24.2% and 29.2% in assay [2] (setting [12]). Moreover, the Potency entry in assay [3], in assay [5] and in assay [6] was “inactive” throughout.
On to `COc1cc(/C=C(\C#N)C(=O)c2ccc(O)c(O)c2)cc(I)c1O`, for which the outcome in assay [7], in assay [8] and in [1] was inactive. In addition, in [2], the activity change, negative = inhibition was -0.482% (inactive). For the same compound, the max response came to 28.4% in [2] (setting [11]) and 26.2% in [2] (setting [12]). Further, in assay [3], the Potency is 2.24 µM (active). Moreover, the Potency result in assay [4] was “inactive”.
For `CCCCCCC/C=C\CCCCCCCCC(=O)O`, the result in assay [7], in assay [8] and in assay [1] was inactive. Besides, in [2], the activity change, negative = inhibition was -0.534% (inactive). In addition, the max response was -11.1% in assay [2] (setting [11]) and -10.7% in [2] (setting [12]). Also, the Potency in [3] is 35.5 µM (active). The Potency result in assay [9], in [10] and in assay [6] was “inactive” throughout.
Regarding `COc1ccc(CCN(C)CCc2ccc(OC)c(OC)c2)cc1OC`, the result in [7], in assay [8] and in assay [1] was inactive. Also, the activity change, negative = inhibition in assay [2] is -1.77% (inactive) and -1.64% (inactive). Besides, the max response was 7.2% and 26.8% in assay [2] (setting [11]); 4.66% and 25.1% in [2] (setting [12]). Moreover, the Potency entry in assay [3] and in assay [4] was “inactive” in each case.
For `Nc1ncnc2c1ncn2C1CCCO1` (stereo unspecified), the result in [1] was inactive. Besides, the activity change, negative = inhibition in [2] is -1.26% (inactive). The results for the max response in [2] (setting [11]) and in assay [2] (setting [12]) were 24.9% and 22.8%, respectively. Also, the Potency entry in assay [4], in assay [5], in assay [9], in [10] and in assay [6] was “inactive” throughout.
In the case of `C#CCn1c(=O)c2c(ncn2C)n(C)c1=O`, the compound was classed as inactive in [7], in assay [8] and in assay [1]. Further, the activity change, negative = inhibition in [2] is 2.4% (inactive). Moreover, the max response is -11.8% in assay [2] (setting [11]) and -10.7% in assay [2] (setting [12]). Also, the Potency entry in assay [4], in assay [5], in [9], in assay [10] and in assay [6] was “inactive” throughout.
As for `CC1CCN=C(N)S1` (stereo unspecified), the outcome in assay [1] was inactive. Moreover, the Potency entry in assay [3], in [4], in assay [5] and in [9] was “inactive” each time.
Turning to `Oc1cc(O)c2c(c1)O[C@H](c1ccc(O)c(O)c1)[C@@H](O)C2`, the compound was called inactive in assay [1]. The activity change, negative = inhibition in assay [2] is 1.15% (inactive). Also, the max response is -12.7% in assay [2] (setting [11]) and -13.1% in [2] (setting [12]). For the same compound, the Potency result in assay [4], in assay [5], in assay [9], in assay [10] and in assay [6] was “inactive” each time.
For `CCCCS(=N)(=O)CC[C@H](N)C(=O)O` (stereo partly specified), the compound was called inactive in [1]. The Potency result in [3], in assay [4] and in [5] was “inactive” each time. The Potency in assay [9] was 12.6 µM (active); in assay [10] it was 11.2 µM (active).
As to `Cc1nc(N=Nc2cc(S(=O)(=O)O)c3cc([N+](=O)[O-])cc(S(=O)(=O)O)c3c2)c(COP(=O)(O)O)c(C=O)c1O`, the outcome in [7], in assay [8] and in assay [1] was inactive. Further, in assay [2], the activity change, negative = inhibition was -4.26% (inactive). For the same compound, the max response in assay [2] (setting [11]) was 6.63%; in [2] (setting [12]) it was 4.35%. Also, the Potency was 10 µM (active) in assay [4] and 15.8 µM (active) in assay [5]. Besides, in assay [6], the Potency result was “inactive”.
`Nc1ccc(CCNc2ncnc3c2ncn3C2OC(CO)C(O)C2O)cc1` (stereo unspecified): the call in assay [1] was inactive. Moreover, the Potency entry in [3], in [4] and in [5] was “inactive” in each case.
As for `OC[C@H]1NC[C@@H](O)[C@@H]1O`, the compound was classed as inactive in [1]. For the same compound, the Potency entry in [3], in [4], in assay [5], in [9], in assay [10] and in assay [6] was “inactive” each time.
As to `NOCC(=O)O`, the outcome in assay [7], in assay [8] and in assay [1] was inactive. The activity change, negative = inhibition in [2] was 2.14% (inactive). The figures for the max response in [2] (setting [11]) and in [2] (setting [12]) were -5.32% and 0.0357%, respectively. Also, the Potency result in assay [3], in [4] and in [10] was “inactive” each time.
On to `N#Cc1cc2nc(O)c(O)nc2cc1[N+](=O)[O-]`, for which the compound was called inactive in assay [7], in [8] and in assay [1]. Besides, the activity change, negative = inhibition in assay [2] was 3.63% (inactive) and -0.314% (inactive). Moreover, the max response in [2] (setting [11]) was 13.7% and -35.1%; in assay [2] (setting [12]), 18.1% and -33.4%. The Potency in [3] was 28.2 µM (active). In addition, the Potency entry in assay [4], in assay [9] and in [6] was “inactive” in each case.
`C=CCN1CCc2cc(O)c(O)cc2C(c2ccccc2)C1` (stereo unspecified): in [1], the outcome was inactive. In addition, in [2], the activity change, negative = inhibition was 0.997% (inactive). Also, the max response in assay [2] (setting [11]) is -6.45%; in assay [2] (setting [12]), -5.19%. Also, the Potency result in [4] is “inactive”. Also, the results for the Potency in assay [9] and in assay [10] were 11.2 µM (active) and 12.6 µM (active), respectively.
Turning to `Cc1cccc(C)c1OCC(N)C(C)C` (stereo unspecified), the compound was called inactive in assay [1]. The activity change, negative = inhibition in [2] is 0.702% (inactive). In addition, the max response in [2] (setting [11]) came to 60.7%; in assay [2] (setting [12]) it was 59.8%. For the same compound, the Potency entry in assay [4], in assay [5] and in assay [6] was “inactive” each time. Moreover, the Potency in assay [9] is 11.2 µM (active).
Take `O=C(O)C1CCNCC1`: the result in assay [7], in assay [8] and in assay [1] was inactive. In addition, the activity change, negative = inhibition in assay [2] is -0.0209% (inactive). For the same compound, the max response worked out at 11.3% in assay [2] (setting [11]) and 10% in [2] (setting [12]). Further, the Potency result in [3] and in assay [4] was “inactive” throughout.

The values above are taken from PubChem BioAssay (NCATS).
